Measurements published in the supplement of paper PMC8183993.
Several values for one entry are separate records, joined by “and”; a condition that tells them apart may be missing. Equal values may be shown once. Where a name gives a salt, the structure may show the parent alone. ± gives the standard deviation of the averaged measurements. In all, about 3,200 compounds were measured (“nuclei count (viability) relative to DMSO”: median about 99, lowest 2% from about 16 on). What follows is part of a selection rich in the lowest values, with near analogues and random picks from the rest.

System: U2OS
Experiment: nuclei count (viability) relative to DMSO (% of DMSO); higher = more viable cells
Conditions: 10 µM; 24 h
Protocol: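 Primary image-based screen in U2OS cells: compounds at 10 uM for 24 h, then a 1 h o-propargyl-puromycin (OPP) pulse, click labelling, and high-throughput microscopy. Mean cytoplasmic OPP intensity and nuclei count were normalised to DMSO wells within each plate (DMSO = 100) and averaged over triplicate plates.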

Structure (SMILES) | nuclei count
C[C@H](CC[C@@H]1OC1(C)C)[C@H]1CC[C@H]2[C@@H]3CC=C4C[C@@H](O)CC[C@]4(C)[C@H]3CC[C@]12C [24(S),25-Epoxycholesterol] | 107
Cc1c(NC(=O)OC[C@@H]2COCCN2)cn2ncnc(Nc3ccc4c(cnn4Cc4cccc(F)c4)c3)c12 | 100
CC1(C)C(=O)NC2=C1C(=O)C(=O)c1ccccc12 | 40.5 and 19.2
COc1ccc(NS(=O)(=O)c2sc3ccc(Cl)cc3c2C)cc1N1CCNCC1 | 98.3
O=C(Nc1ccccc1)C12CC1C(=NO)c1ccccc1O2 (centres undefined) | 99.8
O=C(NCCN1CCOCC1)c1ccc(Cl)cc1 [Moclobemide] | 90.8
Cc1cc(-c2ccccc2)nnc1NCCN1CCOCC1 [Minaprine dihydrochloride] | 102
O=C1C(Cl)=C(NCCN2CCOCC2)C(=O)c2ncccc21 | 5.89
CCN(CC)c1ccc(/C=N/NC(=O)c2ccc(O)cc2)cc1 | 89.4
C[N+](C)(C)CC[N+]1(C)Cc2c(Cl)c(Cl)c(Cl)c(Cl)c2C1 [Chlorisondamine diiodide] | 90.8
O=C(O)[C@H]1O[C@@H](Oc2cc3oc(-c4ccccc4)cc(=O)c3c(O)c2O)[C@H](O)[C@@H](O)[C@@H]1O [Baicalin] | 101
c1cc2c3c(c1)c1c(n3CCNC2)CCCC1 [WAY 629 hydrochloride] | 94.2
Cc1cc(O)c2c(c1)C(=O)c1cccc(O)c1C2=O [Chrysophanic acid (Chrysophanol)] | 92.5 ± 11
CC(C)[C@H](C(=O)Nc1ccc(C(=O)NO)cc1)c1ccccc1 | 29.3
CCN(CC)Cc1ccc2cc(COC(=O)Nc3ccc(C(=O)NO)cc3)ccc2c1 [ITF2357 (Givinostat)] | 14.7
COc1ccc(Cn2ccc3ccc(C(=O)NO)cc32)cc1 | 101
Nc1ncnc2c1ncn2[C@@H]1O[C@H](COP(=O)(O)OP(=O)(O)OP(=O)(O)O)[C@@H](O)[C@H]1O [ATP (Adenosine-Triphosphate)] | 106
CCN(CC)CCNC(=O)c1c(C)[nH]c(/C=C2\C(=O)Nc3ccc(Cl)cc32)c1C | 79.9
CCCS(=O)(=O)c1nc(NC2CC2)cc(-c2ccc3c(ccn3C3CC(C)(C)NC(C)(C)C3)c2)n1 | 8.4
O=C(NC[C@H](O)CN1CCc2ccccc2C1)c1ccnc(NC2CCC2)c1 | 102
Cc1ccc(/C=C2\CNC/C(=C\c3ccc(C)cc3)C2=O)cc1 | 7.58
CC1(C)[C@@H](O[C@H]2O[C@H](C(=O)O)[C@@H](O)[C@H](O)[C@H]2O[C@@H]2O[C@H](C(=O)O)[C@@H](O)[C@H](O)[C@H]2O)CC[C@]2(C)[C@H]3C(=O)C=C4[C@@H]5C[C@@](C)(C(=O)O)CC[C@]5(C)CC[C@@]4(C)[C@]3(C)CC[C@@H]12 [Ammonium Glycyrrhizinate (AMGZ)] | 101
CC1(C)[C@@H](O[C@H]2O[C@H](C(=O)O)[C@@H](O)[C@H](O)[C@H]2O[C@@H]2O[C@H](C(=O)O)[C@@H](O)[C@H](O)[C@H]2O)CC[C@]2(C)[C@H]3C(=O)C=C4[C@@H]5C[C@@](C)(C(=O)O)CC[C@]5(C)CC[C@@]4(C)[C@]3(C)CC[C@@H]12 [Glycyrrhizic acid] | 101

Structure (SMILES) | nuclei count
CC(C)Cc1ccc(C(C)C(=O)NO)cc1 (centres undefined) [Ibuproxam] | 95.9
CN(C)c1ccc(C(=C2C=CC(=[N+](C)C)C=C2)c2ccc(N(C)C)cc2)cc1 [Crystal violet] | 13
CCOC(=O)Nc1cc(-c2ccc(C)c(NS(C)(=O)=O)c2)nn2c(C)nnc12 [Bromosporine] | 74.5
CCCn1c(=O)c2[nH]c(-c3ccccc3)nc2n(CCC)c1=O [1,3-Dipropyl-8-phenylxanthine] | 98.9
CC(C)C(=O)SCCCCCCC(=O)Nc1nc(-c2ccccc2)cs1 | 45.8
CCOC(=O)c1cnc2c(cnn2CC)c1NN=C(C)C [Etazolate hydrochloride] | 106
Cc1[nH]c(/C=C2\C(=O)Nc3ccc(S(=O)(=O)N(C)c4cccc(Cl)c4)cc32)c(C)c1C(=O)N1CCN(C)CC1 | 52.4
CN1CCN(C(=O)c2nc3ccc(Cl)cc3[nH]2)CC1 | 88.3
CN1CCCN(C(=O)c2cccc(-c3ccc(/C=C4/C(=O)Nc5ccc(Cl)cc54)o3)c2)CC1 | 6.22
CCCNC(=O)N1N=C(c2ccc(N)cc2)c2cc3c(cc2C1C)OCO3 (centres undefined) | 93
C[C@H]1O[C@@H](O[C@H]2[C@@H](O)C[C@H](O[C@H]3[C@@H](O)C[C@H](O[C@H]4CC[C@@]5(C)[C@H](CC[C@@H]6[C@@H]5C[C@@H](O)[C@]5(C)[C@@H](C7=CC(=O)OC7)CC[C@]65O)C4)O[C@@H]3C)O[C@@H]2C)C[C@H](O)[C@@H]1O [Digoxin] | 14.3
CCN1CCN(c2cc(-c3ccc(F)cc3)c3c(n2)CCCCCC3)CC1 [Blonanserin (Lonasen)] | 98.7
C[S+]([O-])c1ccc(-c2nc(-c3ccc(F)cc3)c(-c3ccncc3)[nH]2)cc1 (centres undefined) | 96.8 and 103
CCCCC(CC)CNC(=N)NC(=N)NCCCCCCNC(=N)NC(=N)NCC(CC)CCCC (centres undefined) [Alexidine dihydrochloride] | 6.87
N=C(NCCCCCCNC(=N)NC(=N)Nc1ccc(Cl)cc1)NC(=N)Nc1ccc(Cl)cc1 [Chlorhexidine] | 75.6
Nc1nc(OCc2cc(Br)cs2)c2[nH]cnc2n1 [Lomeguatrib] | 102
COc1cccc2c1C(=O)c1c(O)c3c(c(O)c1C2=O)C[C@@](O)(C(=O)CO)C[C@@H]3O[C@H]1C[C@H](N)[C@@H](O)[C@H](C)O1 [Epirubicin HCl] | 13.2
COc1cccc2c1C(=O)c1c(O)c3c(c(O)c1C2=O)C[C@@](O)(C(C)=O)C[C@@H]3O[C@H]1C[C@H](N)[C@H](O)[C@H](C)O1 [Daunorubicin hydrochloride] | 12.3
COc1cccc2c1C(=O)c1c(O)c3c(c(O)c1C2=O)C[C@@](O)(C(=O)CO)C[C@@H]3O[C@H]1C[C@H](N)[C@H](O)[C@H](C)O1 [Doxorubicin hydrochloride] | 13 ± 0.18
COc1cccc2c1C(=O)c1c(O)c3c(c(O)c1C2=O)C[C@@](O)(C(C)=O)C[C@@H]3O[C@H]1C[C@H](N)[C@H](O)[C@H](C)O1 [Daunorubicin HCl (Daunomycin HCl)] | 10.2
COc1cccc2c1C(=O)c1c(O)c3c(c(O)c1C2=O)C[C@@](O)(C(=O)CO)C[C@@H]3O[C@H]1C[C@H](N)[C@H](O)[C@H](C)O1 [Doxorubicin (Adriamycin)] | 12.7
CC(=O)[C@]1(O)Cc2c(O)c3c(c(O)c2[C@@H](O[C@H]2C[C@H](N)[C@H](O)[C@H](C)O2)C1)C(=O)c1ccccc1C3=O [Idarubicin HCl] | 11.6
COc1cccc2c1C(=O)c1c(O)c3c(c(O)c1C2=O)C[C@@](O)(C(=O)CO)C[C@@H]3O[C@H]1C[C@H](N)[C@H](O[C@@H]2CCCCO2)[C@H](C)O1 [Pirarubicin] | 33

Structure (SMILES) | nuclei count
CCCc1c(OCCCOc2ccc(OCC(=O)O)cc2)ccc(C(C)=O)c1O | 108
COc1c(OCCCN2CCOCC2)ccc2c1N=C(NC(=O)c1cnc(N)nc1)N1CCN=C21 | 93.2
CCOC(=O)[C@H](CCc1ccccc1)N[C@H]1CS[C@H](c2cccs2)CN(CC(=O)O)C1=O [Temocapril HCl] | 108
O=C(/C=C/c1c(C(=O)O)[nH]c2cc(Cl)cc(Cl)c12)Nc1ccccc1 [Gavestinel] | 93.2
Cn1cnc(N)c2ncnc1-2 [3-Methyladenine (3-MA)] | 107
Cn1cnc(N)c2ncnc1-2 [3-Methyladenine] | 104
OCC1OC(n2cnc3c(NC4CCCC4)nc(Cl)nc32)C(O)C1O (centres undefined) [2-Chloro-N6-cyclopentyladenosine] | 93.5
CC/C=C\C/C=C\C/C=C\C/C=C\C/C=C\C/C=C\CCC(=O)O [Docosa-4Z,7Z,10Z,13Z,16Z,19Z-hexaenoic acid] | 96.9
CCCOC(=O)c1cc(O)c(O)c(O)c1 [N-Propyl gallate] | 82.9
Cc1cc(/C(=C/Nc2ccc(Cl)cc2)C(=O)Nc2ccc(Cl)cc2)on1 | 102
Cc1sc(N)c(C(=O)c2cccc(C(F)(F)F)c2)c1C | 107
N[C@H](C(=O)O)[C@H](OCc1ccccc1)C(=O)O (racemic) | 89.6
CC(C)NCCN(C(C)C)S(=O)(=O)c1ccc(Cl)cc1Cl | 79.5
CCCCCS(=O)(=O)CCCCCCCCCCn1c(-c2ccc(O)cc2)c(C)c2cc(O)ccc21 | 105
CN(CCOc1ccc(C[C@H](Nc2ccccc2C(=O)c2ccccc2)C(=O)O)cc1)c1ccccn1 | 104
Cc1cc(C(=O)NNCc2ccccc2)no1 [Isocarboxazid] | 109
CC1(C)S[C@@H]2[C@H](NC(=O)Cc3ccccc3)C(=O)N2[C@H]1C(=O)O [Benzathine benzylpenicillin] | 81.7
CC1(C)OC2=C(C(=O)c3ccccc3C2=O)[C@H](NCc2ccccc2)[C@@H]1O | 14.7
CC1(C)S[C@@H]2[C@H](NC(=O)Cc3ccccc3)C(=O)N2[C@H]1C(=O)O [Benzylpenicillin sodium] | 98.6
C[C@H]1COC2(CCN(c3nc(=O)c4cc(C(F)(F)F)cc([N+](=O)[O-])c4s3)CC2)O1 (racemic) [BTZ043 racemate] | 101
Cc1nnc(-c2ccc3occ(-c4ccc([S+](C)[O-])cc4)c3c2)o1 (centres undefined) | 112
COc1c(C)cnc(Cn2cnc3c(Cl)nc(N)nc32)c1C | 49.7
Cc1cn(CCN2CCN(c3ccccc3-c3cc(C#N)cc(C(=O)NCCCN4CCCC4)c3)CC2)c2ccccc12 | 22.8
